{
  "source": "PubChem BioAssay AID977607",
  "about": "(Broad Institute, 2014)",
  "note": "About 460 (31%) of roughly 1,500 compounds were called active. Inconclusive results (about 1%) are left out. Not all results are given here. Entries with a potency or affinity are not part of this list. Unmarked numbers belong to inactive results.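 The calls were made as follows: active = curve reaches 40% activation over neutral controls at an AC40 no higher than the top valid tested concentration; inconclusive = no clear call, values can overlap the other calls; inactive = signal moving opposite to the expected increase, and the rest.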",
  "data": [
    {"assay": "GLuc-reported insulin release enhancers, glucose-stimulated beta cells – cell-based, INS-1E, Gaussia luciferase, luminescence, cherry-pick, set 2, dose response (AID 977607);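 also: 0% = median of the plate neutral control wells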", "details": "INS-1E GLuc insulin secretion reporter, 2-3 h, hits give high values; at 35 µM, 100% = signal doubled over neutral wells unless noted", "values": [
      {"smiles": "O=C(Cn1cnc2c(OCc3ccccc3)ncnc21)NCc1ccccn1", "max activation": "17.4% [at 0.135 µM, 100% = signal doubled over neutral wells]"},
      {"smiles": "Cc1c(C)n(CCCN(C)C)c2ncnc(Nc3ccccc3)c12", "max activation": "-20.1% [at 11 µM, 100% = signal doubled over neutral wells]"},
      {"smiles": "Cc1ccc(F)cc1NC(=O)c1sc2ncn(CC(=O)N3CCN(c4ccccn4)CC3)c(=O)c2c1C", "max activation": "-38%"},
      {"smiles": "Cc1ccc(/C=N/n2c(-c3cccnc3)n[nH]c2=S)s1", "max activation": "-11.8% [at 1.2 µM, 100% = signal doubled over neutral wells]"},
      {"smiles": "COc1ccc(/C=N/n2c(-c3n[nH]c4c3CCC4)n[nH]c2=S)cc1OC", "max activation": "-27.2% [at 0.0016 µM, 100% = signal doubled over neutral wells]"},
      {"smiles": "S=c1[nH]nc(-c2ccccc2)n1/N=C/c1c[nH]c2ccccc12", "max activation": "30.5% [at 0.005 µM, 100% = signal doubled over neutral wells]"},
      {"smiles": "C=CCN=c1sc(C(=O)OC)cc(=O)n1CC=C", "max activation": "27.6% [at 11 µM, 100% = signal doubled over neutral wells]"},
      {"smiles": "Cc1ccc(F)cc1-c1nc(NC(C)C)nc2cc(-c3ccccc3)sc12", "max activation": "-27.5% [at 11 µM, 100% = signal doubled over neutral wells]"},
      {"smiles": "COc1ccc(CCNC(=O)CN2c3cccc4cccc(c34)S2(=O)=O)cc1OC", "max activation": "39.7%"},
      {"smiles": "O=C(Nc1cccnc1)/C(N=Nc1cccnc1)=C(\\O)c1ccccc1", "max activation": "-11.7% [at 0.42 µM, 100% = signal doubled over neutral wells]"},
      {"smiles": "O=C(NCc1ccccc1)C(c1ccncc1)n1c(=O)c(-c2ccccc2)nc2ccccc21", "note": "(centres undefined)", "max activation": "-12.6% [at 1.2 µM, 100% = signal doubled over neutral wells]"},
      {"smiles": "O=C(OC1CCOC1=O)c1cc(-c2ccc(Cl)cc2)nc2ccccc12", "note": "(centres undefined)", "max activation": "34.2% [at 3.8 µM, 100% = signal doubled over neutral wells]"},
      {"smiles": "COc1cc(C)c(C)cc1S(=O)(=O)N1CCCCC1c1cccnc1", "note": "(centres undefined)", "max activation": "13% [at 1.2 µM, 100% = signal doubled over neutral wells]"},
      {"smiles": "CCc1nc2ccc(C(=O)NCCCN(C)C)cn2c1N(C)Cc1ccc(OC)cc1", "max activation": "-28.3% [at 0.046 µM, 100% = signal doubled over neutral wells]"},
      {"smiles": "COC(=O)C1=C(C)NC(=S)NC1c1cccc(OC)c1", "note": "(centres undefined)", "max activation": "-19.4% [at 0.046 µM, 100% = signal doubled over neutral wells]"},
      {"smiles": "CC1CN(S(=O)(=O)c2cc(C(=O)NC(C)c3cccnc3)ccc2Cl)CC(C)O1", "note": "(centres undefined)", "max activation": "-33%"},
      {"smiles": "O=C1c2[nH]nc(-c3ccccc3)c2C(c2ccccc2)N1c1ccccc1", "note": "(centres undefined)", "max activation": "-31.9%"},
      {"smiles": "COc1ccccc1CNC(=O)CCNS(=O)(=O)c1ccc2[nH]c(=O)oc2c1", "max activation": "-23% [at 0.015 µM, 100% = signal doubled over neutral wells]"},
      {"smiles": "COC(=O)c1cc(S(=O)(=O)NCC2CCN(Cc3cc(C)ccc3C)CC2)c[nH]1", "max activation": "-22.8% [at 11 µM, 100% = signal doubled over neutral wells]"},
      {"smiles": "O=C(c1ccco1)N1CCN(C2CN(Cc3ccccc3)S(=O)(=O)C2)CC1", "note": "(centres undefined)", "max activation": "13.2% [at 0.135 µM, 100% = signal doubled over neutral wells]"},
      {"smiles": "Cn1cc(Br)c(C(=O)NNC(=O)c2ccccc2)n1", "max activation": "-8.88% [at 0.015 µM, 100% = signal doubled over neutral wells]"},
      {"smiles": "Cc1[nH]n(-c2ccc(Br)cc2)c(=O)c1/C=N/NC(=O)c1ccccc1", "max activation": "-37.8%"},
      {"smiles": "O=C(Nc1cccnc1Cl)C1=NN(c2ccccc2)C(=O)CC1", "max activation": "-19.3% [at 0.42 µM, 100% = signal doubled over neutral wells]"},
      {"smiles": "C/C=C/Cn1c(N2CCCCCC2)nc2c1c(=O)[nH]c(=O)n2C", "max activation": "53.5%"},
      {"smiles": "Cn1c(=O)[nH]c(=O)c2c1nc(N1CCCCC1)n2C/C=N/Nc1ccc(C(=O)O)cc1", "max activation": "40.2% [at 0.0016 µM, 100% = signal doubled over neutral wells]"},
      {"smiles": "C[C@@H]1CC2=C(C(=O)OC(C)(C)O2)[C@H](c2ccc(Cl)cc2)O1", "max activation": "-23% [at 0.42 µM, 100% = signal doubled over neutral wells]"},
      {"smiles": "Cc1nc2ccccc2c2oc(C(=O)N3CCCC(C)C3)cc12", "note": "(centres undefined)", "max activation": "-8.46% [at 11 µM, 100% = signal doubled over neutral wells]"},
      {"smiles": "CCOC(=O)Cc1csc(NC(=O)c2ccc(OC)c(OC)c2)n1", "max activation": "24.7%"},
      {"smiles": "COc1ccc(CCNC(=O)Cc2ccc3c(c2)OCO3)cc1OC", "max activation": "-22.4% [at 0.42 µM, 100% = signal doubled over neutral wells]"},
      {"smiles": "Cc1c(C(=O)N(C)CCc2cnn(C)c2)oc2c(F)cccc12", "max activation": "-14.1% [at 3.8 µM, 100% = signal doubled over neutral wells]"},
      {"smiles": "CC(=O)Nc1ccc(S(=O)(=O)Nc2ccc3c(c2)n(C)c(=O)n3C)c(C)c1", "max activation": "-23.1%"},
      {"smiles": "CCCCn1c(=O)n(C)c(=O)c2c3c(sc21)COC(C)(C)C3", "max activation": "-17% [at 0.015 µM, 100% = signal doubled over neutral wells]"},
      {"smiles": "O=C(NCc1cccnc1)c1cccc(S(=O)(=O)NCc2ccccc2)c1", "max activation": "-24% [at 0.0016 µM, 100% = signal doubled over neutral wells]"},
      {"smiles": "COc1ccc(C(=O)Nc2ccccc2C(=O)NCc2cccnc2)cc1OC", "max activation": "42.3% [at 0.42 µM, 100% = signal doubled over neutral wells]"}
    ]}
  ]
}
